Screening data deposited in PubChem by several laboratories.
NALP3 yeast inh: NALP3 inflammasome inhibitors in reconstituted yeast, primary screen, luminescence, uHTS; Yeast reconstituted NLRP3/ASC/caspase-1, beta-gal luminescence, 24 h; inhibition, % at 10 µM; 330,000 tested, 0.39% active; AID 2825, 2010;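 active means inhibition of 50% or more; inactive means inhibition below 50%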;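 further: plate controls were induced DMSO wells for no effect and uninduced yeast grown without galactose for full effect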
tim23-1 inh: growth inhibitors of tim23-1 mutant yeast, primary screen, luminescence, uHTS | S. cerevisiae tim23-1 growth, BacTiter-Glo luminescence, 24 h | inhibition, % at 20 µM | 330,000 tested, 1.3% active;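 active means growth inhibition of the mutant yeast at or above 50%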;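 further: temperature-sensitive mutant grown at 25 °C; plate controls were DMSO-treated mutant yeast for no effect and medium wells lacking yeast for full effect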
TIM10 inh: growth inhibitors of isogenic TIM10 control yeast, primary screen, counter-screen for tim10-1 yeast inhibitor project, luminescence, uHTS. AID 463195, 2010. 330,000 tested, 1.4% active. inhibition, % at 10 µM. S. cerevisiae TIM10 strain growth, BacTiter-Glo luminescence, 24 h;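 active means inhibition of 40% or more at the single tested concentration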;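 further: wild-type TIM10 isogenic control strain grown at permissive 25 °C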
tim10-1 inh: growth inhibitors of tim10-1 mutant yeast, primary screen, luminescence, uHTS | S. cerevisiae tim10-1 ts strain growth, BacTiter-Glo, 24 h | inhibition, % at 20 µM | 330,000 tested, 2.2% active;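 active means inhibition of at least 40%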;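 further: mutant grown at 25 °C; 0% = DMSO wells with yeast and 100% = wells holding no yeast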
PfHsp90 set2: growth inhibition of PfHsp90-expressing yeast, primary screen, antimalarial PfHsp90 inhibitor project, S. cerevisiae, BacTiter-Glo luminescence, single point, set 2 | BacTiter-Glo ATP, 48 h; yeast lacking PDR1 and PDR3 efflux regulators | inhibition, % at 9.4 µM | 310,000 tested, 0.32% active | AID 504621, 2011;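 active means every replicate shows inhibition above about 80%, whatever the replicate mean, limit read from the data; inconclusive means mean inhibition reaches the set limit but some replicate falls short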;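 further: 0% = DMSO neutral controls and 100% = 20 µM radicicol positive controls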
tim10-1 confirm: growth inhibitors of tim10-1 mutant yeast, confirmation, single concentration, luminescence, S. cerevisiae. shares compounds with tim10-1 inh. S. cerevisiae tim10-1 ts strain growth, BacTiter-Glo, 24 h. inhibition, % at 20 µM. 7,400 tested, 56% active. AID 463213, 2010;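 active means inhibition of yeast growth at or above a set limit in either of two repeat tests at 20 µM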;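 further: tim10-1 mutant grown at permissive 25 °C to find synthetic lethal compounds; 0% = DMSO yeast wells and 100% = medium wells without yeast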
TIM10 conf: growth inhibitors of wild-type TIM10 yeast, confirmation, counter-screen for tim10-1 synthetic lethality project, single concentration, luminescence, S. cerevisiae; S. cerevisiae tim10 strain growth, BacTiter-Glo luminescence, 24 h; inhibition, % at 10 µM; 4,600 tested, 63% active; AID 463215, 2010; shares compounds with TIM10 inh;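 active means inhibition of yeast growth at or above a set limit in either of two replicates at 10 µM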;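 further: this counterscreen used the strain with wild-type TIM10; 0% = yeast with DMSO and 100% = medium wells lacking yeast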
An asterisk follows results filed as active; u = inconclusive; x = no result shown. Most compounds without a hit are left out; they make up all but 3.7% or so of the library.

SMILES	NALP3 yeast inh	tim23-1 inh	TIM10 inh	tim10-1 inh	PfHsp90 set2	tim10-1 confirm	TIM10 conf
O=C(Nc1ccc(Cl)c(Cl)c1)C1=Cc2ccccc2OC1	-5	44	50*	40*	20	53*	60*
Cc1ccc(C2=NNC(=Nc3ccc(F)cc3)SC2)cc1	x	x	x	x	-56	x	x
NC(=O)c1cc([N+](=O)[O-])ccc1NCc1ccc(N)cc1	14	30	54*	57*	11	48*	65*
Cc1cc(C)c(C)c(S(=O)(=O)NC(C(=O)O)C(C)C)c1C (stereo unspecified)	5	3	9	-4	-3	x	x
Cc1c(Cl)cccc1NC(=S)N=Nc1c(O)n(CN2CCOCC2)c2ccccc12	36	40	53*	59*	107*	49*	30*
Cc1c(NC(=O)/C(C#N)=C/c2ccc(-c3cc(Cl)ccc3Cl)o2)c(=O)n(-c2ccccc2)n1C	14	17	17	18	-9	x	x
Cc1ccc(-c2cc(C(=O)NC3=NCCS3)c3ccccc3n2)cc1C	x	x	x	x	-8	x	x
O=C(COC(=O)c1cccc(S(=O)(=O)N2CCc3ccccc3C2)c1)NCc1ccco1	19	3	1	41*	12	12	x
Cc1nn(C)c(Cl)c1CN1CCN(CC(C)C)C(CCO)C1 (stereo unspecified)	1	4	-21	-12	-6	x	x
O=C(/C=C/c1ccc(Cl)cc1Cl)c1ccc[nH]1	2	18	54*	47*	-4	39*	40*
CCn1c(C)c(/C=N/Nc2nc3ccccc3s2)c2ccccc21	3	21	43*	48*	x	25	27
Cc1ccc(O)c(-c2cc(-c3cccc(F)c3)n[nH]2)c1	14	36	43*	53*	100*	34*	21
CC(=O)N(C)c1ccc(OCC(O)Cn2c(C)nc3ccccc32)cc1 (stereo unspecified)	0	2	-1	9	x	x	x
O=C1NN=C(c2ccccc2)CC1c1ccc(Cl)cc1Cl (stereo unspecified)	12	49	42*	50*	-11	38*	57*
COc1ccc(C(=O)c2coc3ccc(OC(C)=O)cc23)cc1	44	35	2	31	-21	x	x
Cc1nnc(-c2ccccc2)c(=O)n1/N=C/c1c(O)ccc2ccccc12	-1	32	37	49*	-1	19	x
NC(=O)c1cccc2ccccc12	-4	-1	2	1	-26	x	x
CN1CCN(/N=C/c2c3ccccc3c(Cl)c3ccccc23)CC1	-18	39	47*	47*	x	52*	46*
O=C(NC(=S)Nc1ccccc1Cl)C1CC1	2	36	24	30	x	x	x
CC(C)c1cccc(C2=CC(=O)C[C@H](c3ccc4c(c3)OCO4)C2)c1	1	39	19	17	-43	x	x
Cc1noc(C(=O)Nc2ccc(F)cc2F)c1Cl	3	10	14	2	11	x	x
CCCCCC(=O)NC(=S)Nc1ccccc1C(=O)OC	7	45	43*	40*	5	24	34*
CC(NC(=O)c1c(O)c2ccccc2n(C)c1=O)c1ccccc1 (stereo unspecified)	12	28	-1	-60	-4	x	x
O=c1cc(CSc2ccc(Cl)cc2)nc(-c2ccccc2)[nH]1	17	18	26	15	-17	x	x
COC(=O)c1sc(NC(=O)c2c(F)cccc2F)c(C#N)c1C	-36	29	41*	45*	x	38*	26
SMILES	NALP3 yeast inh	tim23-1 inh	TIM10 inh	tim10-1 inh	PfHsp90 set2	tim10-1 confirm	TIM10 conf
CC(=O)c1cccc(NC(=O)C2C(c3ccccc3)C2(Cl)Cl)c1 (stereo unspecified)	12	23	41*	45*	5	21	23
COc1cc(/C=N/N(C)c2ccccc2)cc(Cl)c1O	1	38	40*	48*	-30	16	20
COc1ccc2cc3cc(C(=O)Nc4ccccc4N4CCN(C)CC4)oc3nc2c1	39	22	44*	55*	8	44*	-16
CCCN(CCC)CCCNC(=O)c1cc2cc3ccc(Cl)cc3nc2o1	7	43	60*	58*	-12	39*	41*
CC[n+]1c(/C=C/c2c[nH]c3ccccc23)ccc2cc(C)ccc21	33	27	59*	67*	24	70*	38*
Cc1cc([N+](=O)[O-])nn1CCCC(=O)N1CCN(c2ccc(F)cc2)CC1	6	8	7	8	-11	x	x
CC1CN(S(=O)(=O)c2ccc(C(=O)N(CCCN(C)C)c3nc4cc5c(cc4s3)OCCO5)cc2)CC(C)O1 (stereo unspecified)	12	35	44*	54*	-14	52*	45*
Cc1onc(-c2ccccc2Cl)c1C(=O)N1CCN(c2ccc(F)cc2)CC1	16	19	-3	15	8	x	x
CC(=O)c1ccc(NC(=O)c2ccc([N+](=O)[O-])o2)cc1	16	-20	81*	57*	3	43*	90*
CCCc1cc(NCc2ccccn2)n2nc(C)c(-c3ccccc3)c2n1	26	45	47*	43*	107*	58*	76*
O=C(COC(=O)COc1ccccc1F)Nc1ccc2c(c1)OCO2	3	-3	0	4	14	x	x
O=C(/C=C/c1ccccc1)NCCCNC(=O)/C=C/c1ccccc1	-4	6	0	9	16	x	x
COc1ccc2[nH]cc(/C=C/C(=O)c3ccccc3)c2c1	22	37	71*	61*	21	52*	74*
CC(C)NC(=S)N/N=C1\CCCCC1C1CCCCC1 (stereo unspecified)	14	47	42*	44*	x	32*	29
O=C(CCNC(=O)C1CCN(S(=O)(=O)c2ccccc2)CC1)NCc1ccc(Cl)c(Cl)c1	-8	2	-4	-7	-27	x	x
Cc1ccc(S(=O)(=O)CCc2nnc(NC(=O)c3ccccn3)s2)cc1	5	19	8	44*	-6	29	x
Cc1ccc(C(=O)O/N=C2/CC3CCC2(C)[C@@]3(C)CBr)cc1 (stereo partly specified)	25	44	8	37	-4	x	x
